# This is a sample that favours compounds with a hit; in the whole collection about 3.4% have one here.
# hcDAF-12 act: activators of H. contortus DAF-12 nuclear receptor; HEK293 hcDAF-12 lit1-tk-luc reporter, luminescence; 0% DMSO, 100% Δ7-dafachronic acid; activation, % at 6.8 µM; 370,000 compounds, 1.4% hits;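 active means activation above the mean of all tested compounds plus 3 SD, cut at about 5.5% in these data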;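 further: 100% = response to 3 µM Δ7-dafachronic acid high control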
# NF-kB neuron act: compounds increasing NF-kB expression in human neuronal cells | NF-kB reporter expression; hits give high values | 190,000 compounds, 1.6% hits | AID 1239 | fold change at 12.5 µM; in the data active means fold change above about 3.3
# hgDAF12 agonist: activates the H. glycines DAF-12 receptor ligand-binding domain | HEK293 GAL4-hgDAF12 UAS-luciferase reporter, agonist luminescence; normalized to butyrate control | activation, % at 6.8 µM | 370,000 compounds, 1.8% hits | AID 687014;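 active means activation above a cutoff set at the mean of all screened compounds plus 3 SD, cut at about 10% in these data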;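 further: 0% = DMSO wells and 100% = sodium butyrate wells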
# APP 5'UTR act: APP 5'UTR luciferase reporter activation | 190,000 compounds, 1% hits | SH-SY5Y APP 5'UTR luciferase reporter, luminescence; zero percent = DMSO vehicle wells | activation, % at 2 µM;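 active means activation above a set limit, based on mean plus 3 SD of controls, cut at about 140% in these data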
# ssDAF-12 act: S. stercoralis DAF-12 activation, primary screen; HEK293 ssDAF-12/GRIP1 lit1-tk-luc reporter, luminescence; % of 3 µM dafachronic acid response; activation, % at 6.8 µM; 370,000 compounds, 1% hits;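 active means activation above the mean over all tested compounds plus 3 SD, cut at about 0.9% in these data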;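 further: 0% = DMSO-only wells and 100% = 3 µM delta7-dafachronic acid wells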
# * = called active by the depositor; / = no result given.
SMILES,hcDAF-12 act,NF-kB neuron act,hgDAF12 agonist,APP 5'UTR act,ssDAF-12 act
O=C(CCS(=O)(=O)c1cc2c(cc1Br)CCN2C(=O)C1CC1)N1CCN(c2ccccn2)CC1,0,/,5,/,-1
CN(CCc1ccccn1)c1ccccc1,6.2*,/,12*,/,0
COc1ccc(-n2c(Cc3cccs3)nnc2SCC(=O)Nc2ccc(OCc3ccccc3)cc2)cc1,1,/,2,/,-2
C/C(=N\OC(=O)c1cccc(C(F)(F)F)c1)c1sc(-c2ccccc2)nc1C,-1,4*,2,11,0
Cc1cccnc1NC(=O)COc1ccc2oc3c(c2c1)CCCC3,0,1.6,-1,-29,-1
COc1ccc(-c2cn3cc(C(=O)NN)ccc3n2)cc1,1,1.1,12*,67,-1
COCCN(C[C@@H]1[C@H](c2ccccc2)[C@H](CO)N1c1nc(C)c(C)s1)S(=O)(=O)c1ccccc1[N+](=O)[O-],2,/,0,/,-1
Cc1nn(-c2ccccc2)c(Cl)c1/C=N/NC(=O)c1ccco1,1,2.2,12*,85,-1
CC(CCN1CCC(C(O)(c2ccccc2)c2ccccc2)CC1)Oc1cc(F)cc(C#N)c1 (centres undefined),3,/,-1,/,-1
CCOc1cc(CCNC(=O)c2cc(-c3ccccc3)c(N3CCOCC3)s2)ccc1OC,-5,/,-3,/,-2
O=[N+]([O-])c1ccc2nc(-c3cccnc3)[nH]c2c1,0,/,8,/,-1
N#Cc1ccc(Cn2ccc3ccc(-c4ccc5ccn(Cc6ccc(C#N)cc6)c5c4)cc32)cc1,0,/,2,/,-1
Cc1cccc(NC(=O)c2ccc(-c3ccccc3[N+](=O)[O-])o2)c1,-1,1.1,0,-2,-2
COc1ccc(N/C=C\C(=O)c2ccc(C)cc2)cc1OC,-1,2.6,1,17,-1
Cc1cc(C(F)(F)Cl)n2ncc(-c3ccccn3)c2n1,2,/,0,/,1.2*
CC(C)[C@@H](CO)N(Cc1cn(Cc2ccccc2)nn1)S(=O)(=O)c1ccccc1Br,-2,/,1,/,-1
O=C(NCCNCc1ccccc1)c1ccco1,3,/,6,/,0
O=C(c1ccco1)N1CCCC(Nc2ccc3c(c2)OCCO3)C1 (centres undefined),6.3*,/,2,/,0
Cc1nn(-c2ccccc2)c(N)c1N=Nc1cccc(S(=O)(=O)N2CCOCC2)c1,-3,/,-3,/,-2
O=C(Nc1ccccc1)Nc1nc2ncccn2c1-c1ccc(F)c(F)c1,-1,/,9,/,0
C=C(C)C1CC=C(C)/C(=N/NC(=O)c2cccs2)C1 (centres undefined),-1,3.2,6,63,0
Cc1ccc(C(=O)Nc2cc(Cl)ccc2-n2cncn2)o1,4,/,1,/,1.2*
Cc1cc(C(=O)O)ccc1N/C=C1\CCCC(C)C1=O (centres undefined),3,4*,11*,149*,1
O=C(N/N=C/c1ccc([N+](=O)[O-])cc1)c1cc2ccccc2o1,0,/,3,/,-2
CCCc1nn2c(N)c(/C=C3\C=Nc4ccccc43)c(=O)nc2s1,2,1.1,-1,18,-1
SMILES,hcDAF-12 act,NF-kB neuron act,hgDAF12 agonist,APP 5'UTR act,ssDAF-12 act
O=C(CCN1C(=O)NC2(CCCC2)C1=O)Nc1ccc(Sc2ccc(Br)cc2)cc1,-2,/,7,/,-2
O=C(Cc1cn2ccsc2n1)NCc1ccccc1,6.0*,1.3,3,10,0
CC(C)(C)NC(=O)NC(=O)COC(=O)COc1ccc(Cl)cc1Cl,0,1.1,1,-14,-2
Cc1ccnc(NC(=O)CCCOc2cc(=O)n(C)c3ccccc23)c1,-1,7.6*,2,13,0
COc1ccccc1C(=O)Nc1ccc(Br)c2cccnc12,-2,/,2,/,-1
COc1ccc(Nc2nc(N)nc(CSC(=S)N3CCN(C)CC3)n2)cc1,0,1.3,4,2,5.4*
CC1(C)CC(=O)C=C(c2ccc(COC(=O)c3ccccc3)cc2)C1=O,3,/,11*,/,0
O=C(Nc1ccc2c(c1)C(=O)OC2)c1ccc(Cl)cc1Cl,5.6*,/,1,/,-1
CC(C)(C)c1ccc(S(=O)(=O)N2CCCC2C(=O)N2CCc3ccccc3C2)cc1 (centres undefined),2,/,0,/,-1
Cc1ccccc1C(=O)n1ccc2ccc(-c3ccc4ccn(Cc5ccccc5)c4c3)cc21,1,/,0,/,-1
CC(=O)c1cccc(NC(=O)c2noc3c2CCc2ccccc2-3)c1,-2,1.6,10,169*,-2
c1csc(-c2nc(CN3CCSCC3)cs2)c1,5,/,12*,/,0
C[C@@H]1OC(C2CCCCC2)N(C)[C@H]2C[C@H]3c4[nH]c5c(-c6ccc7c(c6)OCO7)cccc5c4CCN3C[C@@H]12 (some centres undefined),-1,/,3,/,-1
O=C1SC(SC(=Nc2ccccc2)Nc2ccccc2)C(=O)N1c1ccccc1 (centres undefined),3,1.9,13*,18,0
CCn1c(=O)cc(OCC(=O)NCCC(C)C)c2ccccc21,0,1.4,-2,1,0.9*
CCN(CC)c1nc(C)nc2c1nnn2Cc1ccccc1,-2,/,-4,/,-2
Cc1cccc(NC(=O)c2onc3c2CCCC3)c1C,2,2.7,11*,78,0
Cc1ccc(OCCn2c(CCNC(=O)C3CCCCCC3)nc3ccccc32)cc1,-1,/,-1,/,-2
COC(=O)[C@]12C[C@H](CC(=O)NCCCN3CCCC3=O)C(=O)N(Cc3ccco3)C1=C[C@H](C(C)(C)C)O[C@@H]2C,0,/,1,/,-1
c1ccc(CSCc2cn3ccsc3n2)cc1,1,8.9*,7,64,0
CN(C)c1ccc(C(=O)c2ccc(N(C)C)c3ccccc23)cc1,4,5.2*,0,-95,1
COc1ccc(NC(=O)NC23CC4CC(CC(C4)C2)C3)cc1OC,-1,1.4,0,7,-1
COc1cccc(C(=O)Nc2ccc(N(C)C)cc2)c1OC,2,2.1,12*,53,0
CCN(CC)C(=O)CC[C@H]1CC[C@]2(CCCN(Cc3cccs3)C2)O1,-1,/,0,/,-1
Cc1ccc2nc(-c3cccc(Br)c3)c(Cc3ccccc3)n2c1,8.1*,/,9,/,1.9*
SMILES,hcDAF-12 act,NF-kB neuron act,hgDAF12 agonist,APP 5'UTR act,ssDAF-12 act
C/C(=N\OC(=O)c1ccc(Cl)cc1)c1sc(-c2ccccc2)nc1C,-1,4.4*,1,-1,-1
CCn1c(SCC(=O)Nc2ccc(S(=O)(=O)Nc3cc(C)nc(C)n3)cc2)nc2sc(C)c(C)c2c1=O,-1,/,5,/,-2
NC(=O)C1CC(=O)N(c2ccc(OCc3ccc(Cl)cc3)cc2)C1 (centres undefined),3,3.1,12*,91,1
COc1ccc(/C=C/C(=O)NCCc2nc3ccccc3[nH]2)cc1,1,/,2,/,1.1*
CC(C)C[C@H](NC1(C(=O)NCCc2c[nH]c3ccccc23)CCN(C)CC1)C(=O)NCCCc1ccccc1,-1,/,4,/,-2
COc1ccc(/C=N/Nc2ncccc2[N+](=O)[O-])c(OC)c1,5,7.9*,9,137*,0

# High-throughput results: PubChem BioAssay, several laboratories
